# From PubChem
# Compounds with a hit are over-represented: about 9.4% of the library has one in this group of screens.
# NPC1 prom act: activates the NPC1 promoter. Potency, µM (titrated, usually from 9.22 µM), hits mostly activators. 320,000 compounds, 2.4% hits. Huh7 NPC1 promoter luciferase reporter, 24 h; further: nearly all actives have a fitted effect of over 60% in size
#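 Luciferase expression driven by the NPC1 promoter was measured in stably transfected Huh7 cells after a 24 h compound incubation, using a luciferase reagent and a luminescence read.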
# ELG1 genotoxic: inducers of genotoxicity in HEK293T ELG1-luciferase cells | AID 504466 | HEK293T ELG1-luciferase reporter, luminescence, 16 h | 330,000 compounds, 1.3% hits | Potency, µM (series often up to 46 µM), actives largely listed as activators; further: nearly all actives have a fitted effect of over 60% in size
#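 ELG1-luciferase HEK293T cells, 2,000/well; compound pinned in; 16 hr, 37 °C, 5% CO2; ONE-Glo, 30 min RT; luminescence on CCD imager.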
# Rab9 prom act: Rab9 promoter activation; Huh7 Rab9 promoter-luciferase reporter, luminescence, 24 h; Potency, µM (doses to about 9.22 µM), most hits filed as activators; 320,000 compounds, 2.8% hits; further: nearly all actives have a fitted effect of over 60% in size
#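 Promoter activation is measured as luciferase luminescence in Huh7 cells stably transfected with a Rab9 promoter–luciferase construct, following 24 h compound exposure at 37 °C and 10 min reagent incubation at ambient temperature.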
# ELG1 repair inh: inhibitors of ELG1-dependent DNA repair in HEK293T cells | HEK293T ELG1-luciferase reporter, luminescence, 16 h; DNA damage induced by 5-fluorouridine | 330,000 compounds, 2.3% hits | Potency, µM (titrated, usually from 46.1 µM), actives largely listed as inhibitors | AID 504467; further: nearly all actives have a fitted effect of over 55% in size
#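 In this reporter screen, reduction of luminescence relative to DMSO vehicle indicated activity. Compounds and 5-fluorouridine were added together to 2,000 cells per well, incubated for 16 hr at 37 °C, then developed with ONE-Glo.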
# FLuc modulator: firefly luciferase modulation, counter-screen for miR-21 project; Potency, µM (highest dose often 57.5 µM), actives largely listed as inhibitors; AID 588342; purified FLuc, Km substrates, luminescence inhibition; 360,000 compounds, 6.9% hits; P08659; further: nearly all actives have a fitted effect of over 55% in size
# Target sequence (P08659 whole entry, looked up): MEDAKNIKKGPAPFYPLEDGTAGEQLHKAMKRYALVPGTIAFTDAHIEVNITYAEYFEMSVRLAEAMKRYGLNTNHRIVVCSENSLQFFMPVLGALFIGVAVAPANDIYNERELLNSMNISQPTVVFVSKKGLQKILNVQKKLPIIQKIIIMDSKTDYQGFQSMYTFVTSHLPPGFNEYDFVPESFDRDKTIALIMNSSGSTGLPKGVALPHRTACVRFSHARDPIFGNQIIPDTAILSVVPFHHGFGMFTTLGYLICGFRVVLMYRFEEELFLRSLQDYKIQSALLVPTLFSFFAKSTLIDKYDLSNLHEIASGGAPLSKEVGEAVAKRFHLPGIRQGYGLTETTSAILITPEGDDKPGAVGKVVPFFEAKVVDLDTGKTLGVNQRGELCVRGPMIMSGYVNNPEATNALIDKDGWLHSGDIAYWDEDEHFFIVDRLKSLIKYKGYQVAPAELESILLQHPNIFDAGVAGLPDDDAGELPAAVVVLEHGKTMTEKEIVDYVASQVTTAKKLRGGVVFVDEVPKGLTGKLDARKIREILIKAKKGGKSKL
#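 Purified P. pyralis luciferase (10nM final) with 10uM D-luciferin and 10uM ATP (Km levels) in 50mM Tris acetate pH 7.5, 10mM Mg acetate, 0.01% Tween-20, 0.05% BSA; qHTS 6-point titration, ~60 µM downward; luminescence read.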
# SMN2 splice up: SMN2 splice variant enhancement | HEK293 SMN2-luciferase splicing reporter, luminescence, 30-36 h | 210,000 compounds, 2.8% hits | Potency, µM (top dose mostly 46.1 µM), usual class: activators | AID 1458; further: nearly all actives have a fitted effect of over 55% in size
#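 HEK293 cells carry an SMN2 minigene-luciferase reporter in which exon 7 inclusion puts luciferase in frame. Cells were seeded at 2000 cells/well, attached for 10-12 hours, then exposed to compounds for 30-36 hours at 37C before ONE-Glo luminescence.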
# Hits are given with their value; 0 = inactive; ? = inconclusive; - = not tested or not shown; [ ] = another dose, or the depositor's remark. The call rests on the fitted dose curve; in most records, active means well fitted curve in the direction sought with a large enough effect; inconclusive means small, poorly fitted or top-dose-only effect, or another doubt; inactive means no such curve, though single readings can be large; an effect the other way counts as inactive or inconclusive.
SMILES,NPC1 prom act,ELG1 genotoxic,Rab9 prom act,ELG1 repair inh,FLuc modulator,SMN2 splice up
O=C(c1ccc(Cl)c([N+](=O)[O-])c1)N1CCN(c2ccccn2)CC1,0,0,0,0,0,0
COc1ncc2nc(CCc3ccccc3)c(=O)n(C)c2n1,-,-,-,-,-,14.1µM
COc1cc(NC(=O)Cn2cc(C(=O)c3ccc(F)cc3)c(=O)c3ccc(C)nc32)cc(OC)c1,-,-,-,-,0,-
CCCCC(=O)Nc1sc2c(c1C(N)=O)CCC2,0,?,?,?,21.3µM,?
O=C(O)Cc1[nH]cnc1C(=O)O,-,-,-,-,-,0[9.22 µM]
Cc1ccc(NC(=O)C(=O)NCC(c2cccnc2)N2CCN(Cc3ccccc3)CC2)cc1C (configuration not stated),-,-,-,-,0,-
CCOC(=O)C1=CNS(=O)(=O)NC1CCc1ccccc1 (configuration not stated),-,0,-,0,-,-
CCOc1ccccc1Nc1nc(-c2sc(C)nc2C)cs1,0,0,0,?,?,-
COc1ccc(CNC(=O)Nc2ccc(C)cc2)cc1,0,0,0,?,0[2.3 µM],?
O=C(NCc1ccc2c(c1)OCO2)c1cc(-c2ccccc2)c(N2CCOCC2)s1,0,0,0,18µM,0,-
CC[C@](N)(C(=O)O)C(C)C,-,-,-,-,-,0[9.22 µM]
CCNc1nc(N)nc(Oc2ccc(C(=O)OC)cc2)n1,?,11.6µM,3.16µM,?,19µM,25.1µM
COc1ccc(/C=C/C(=O)N2CCC(c3nc4ccccc4o3)CC2)cc1,-,-,-,-,19µM,-
CCCCN=C1NN=C(c2ccc3c(c2)OCCO3)CS1,1.26µM,1.83µM,0.891µM,?,3.01µM,-
COc1ccccc1NC(=O)c1ccccc1NC(=O)c1cccs1,0,0,0,0,19µM,-
COc1ccc(-c2nc(SCC(=O)NCC3CCCO3)c(-c3ccc(Cl)cc3)[nH]2)cc1 (configuration not stated),-,-,-,-,0,0
COC(=O)[C@@]12OC[C@]34[C@H]([C@@H](O)[C@@H]1O)[C@@]1(C)C(=O)C(O[C@@H]5OC(CO)[C@@H](O)[C@@H](O)[C@@H]5O)=C[C@@H](C)[C@@H]1C[C@H]3OC(=O)[C@H](OC(=O)/C=C(\C)C(C)(C)OC(C)=O)[C@@H]24 (some centres not stated),0,0,0,6.5µM,0,-
CCNC(=O)c1cnc2sc(N3CCCCCC3)nn2c1=O,-,-,-,-,0,-
O/N=C1\CC/C(=N\O)c2nn(-c3ccccc3Cl)nc21,0,0,0,0,0,0
O=C(Nc1ccc2oc(-c3ccccc3)nc2c1)C1CCCO1 (configuration not stated),2.24µM,18.4µM,2.82µM,?,7.57µM,11.2µM
COc1ccc(OC)c(-c2csc(NC(=O)Cc3ccccc3F)n2)c1,0,0,0,?,11µM,-
OCC1CCCN(C(=S)Nc2ccc(Nc3ccccc3)cc2)C1 (configuration not stated),?,?,2µM,?,9.53µM,?
Cn1c(Cl)c(/C=N/OC(=O)c2ccccc2Cl)c2ccccc21,0,0,0,?,6.7µM,0
O=C(Nc1ccncc1)c1ccccc1Cl,0,0,0,0,0,-
COc1ccc(Nc2nc(-c3cc4cccc(OC)c4oc3=O)cs2)cc1,0,0,0,?,0,0
SMILES,NPC1 prom act,ELG1 genotoxic,Rab9 prom act,ELG1 repair inh,FLuc modulator,SMN2 splice up
Cc1ccc(NC(=O)c2ccc(OC(=O)COc3cccc(Cl)c3)cc2)cc1,2.8µM,?,2.8µM,?,?,25µM
CCOCC(=O)Nc1cc(C(=O)NCCc2ccccc2)ccc1Cl,1µM,?,2µM,?,0,-
COc1ccc2nc(NC(=O)CSc3n[nH]c(N)n3)sc2c1,?,15µM,?,?,9.5µM,-
CCCN(Cc1cccs1)C(=O)Nc1cc(Cl)ccc1C,-,-,-,-,0,-
FC(F)Sc1ccc(N=C2NN=C(c3ccc4c(c3)OCCO4)CS2)cc1,0,0,0,?,?,0
COc1ccc(OCCCSc2ncccn2)cc1,?,10µM,?,?,13.5µM,25.1µM
ClCc1csc(N/N=C/c2cccs2)n1,0,0,0,0,15µM,-
COc1cc(OC)c(NC(=O)C2=C(C)C(=O)OC23CCN(C(C)=O)CC3)cc1Cl,-,-,-,-,0,-
CCOC(=O)C1CCCN(c2c(C(=O)c3ccc(C)cc3)cnc3ccc(OCC)cc23)C1 (configuration not stated),-,-,-,-,0,0
CCOC(=O)C1=C(CS(=O)(=O)c2ccc(F)c(C)c2)NC(=O)NC1c1ccccc1OC (configuration not stated),-,-,-,-,0,0
O=C(NC1CCS(=O)(=O)C1)c1cn(-c2ccccc2)nc1-c1ccccc1 (configuration not stated),0,0,0,0,15µM,0
COC(=O)c1ccccc1NC(=O)C1CCN(C(=O)N2CC(C)Oc3ccccc32)CC1 (configuration not stated),-,-,-,-,4.8µM,-
Cc1c(Cl)cccc1NC(=O)c1ccc(NC(=O)N2CCSc3ncccc32)cc1,-,-,-,-,0,-
CC(Oc1ccccc1F)C(=O)Nc1ccc2ccccc2c1 (configuration not stated),0,0,0,?,?,3.5µM
Cc1occc1C(=O)Nc1nccs1,0,0,0,0,0[2.3 µM],0
O=C(Nc1nc(COc2ccccc2)cs1)c1ccccc1F,0,0,0,?,27µM,0
CCOC(=O)c1nc(N2CCN(c3ccc(F)cc3)CC2)c2c(C)noc2n1,-,-,-,-,0,-
O=C(CN1CCN(C(=O)c2ccc(-c3nc4ccccc4s3)o2)CC1)Nc1ccc(F)cc1,0,0,0,?,16.9µM,-
Cc1cc(C(=O)NNc2ccccc2F)no1,0,0,0,6.5µM,0,-
O=C(N=Nc1c(O)[nH]c2ccccc12)c1cc(-c2ccc(F)cc2)n[nH]1,0,0,0,0,0,0
CC(C)C[C@@H](CC(=O)N[C@@H](CCCN)CC(=O)N[C@@H]1CCCC[C@H]1C(=O)N[C@H](CC(=O)N[C@@H](CCC(=O)O)CC(=O)O)Cc1c[nH]c2ccccc12)NC(=O)[C@@H]1CNCC[C@H]1N,-,-,-,-,-,0
O=S(=O)(O)c1ccc(N=NNc2ccc(Br)cc2)cc1,0,0,0,0,9.5µM,-
Cc1ccc(NC(=O)CN2C(=O)S/C(=C/c3ccc(-c4cccc(C(=O)O)c4)o3)C2=O)cc1,0,0,0,?,21.3µM,?
CCOC(=O)C(=NC1CCS(=O)(=O)C1)NNc1ccccc1Cl (configuration not stated),0,0,0,0,16.9µM,-
O=C(COC(=O)Cn1cnc2ccccc21)Nc1cc(S(=O)(=O)N2CCOCC2)ccc1Cl,0,0,0,0,0,-
O=C(Nc1ccc(Br)cc1)C1Cc2ccccc2O/C1=N\O (configuration not stated),3.2µM,18µM,2.8µM,?,?,-
CC(=O)Nc1cc(-c2ccc(Cl)cc2)[nH]n1,3.5µM,?,?,?,?,22µM
